Assay results as given in the OligoGym collection.

molecular target: ALOX12B; assay: pooled miR-30 sensor sort-seq; sequence = guide strand; conditions: shRNA
Note: reference of the scale not given here.

Sequence | sensor-assay potency score (higher = more potent)
TTGATCTGGACGGTGTATCGGG | -0.0019
AACTTGTCTGGGATCCGCGTGC | 0.172
TCACATACTTCTCCAGTGCATT | -1.5
ATAATAGGTGATGATCTCCGTC | -0.228
TCTGATCTCCTCTTTTCTGTGC | 0.286
TTTGCAGTCCAACAGGCCGCGG | -1.33
TAGAAGTCCTGCTTGGCTCTGA | 0.53
TCATCTGCTGTTGTCTTTCCTG | -0.399

molecular target: ALPK1; assay: as above; conditions: shRNA

Sequence | sensor-assay potency score (higher = more potent)
TTCACTAATTTCTTCTCCCTGC | -0.272
TTGATGAAGATGATGAACCCAA | 0.0893
TAAATCGACCACAACATCTCTA | 0.166
TTGAACTTGTAAATGTTCCTTC | 0.693
TTGTTCATAGAGTCTCTTGTTA | 0.0334
AAATCGACCACAACATCTCTAT | -0.634
TTCATTACATTCCACATGCTGG | -0.496
TCTGTTTTCACCACTTTCGTGT | 0.311
TAACTTCTTGAGACAGAGCTTC | -0.293
TATACAGACCGACTGCACCAGG | -1.24
TTGCAGAGGAACTAAACCCTGA | -0.0397

molecular target: AMICA1; assay: as above; conditions: shRNA

Sequence | sensor-assay potency score (higher = more potent)
TTTTCAAGTGAGTTGTTCCGAT | -0.169
AATAGTATAGCACATATTCGTC | -1.02
TATAGCACATATTCGTCCTTGG | -0.0697
TTTGTCTTCTGTGCTCTGGAAA | -0.894
TGAATATACATTTGTCTTCTGT | -0.514
TTCTTGAACACCAGGTTCCCTA | -1.01
TATCAGAACAGGGAGCAGCAGG | -0.745
TATACATTTGTCTTCTGTGCTC | -0.0847
TCTATCTTGAATATACATTTGT | -0.466
TATCTCTGGATTAGTCTTCTTC | -0.382
TCTGGATTAGTCTTCTTCGTGT | -0.36
TTGCACATCTTGGAGCAGGAGA | -0.908

molecular target: AMOTL1; assay: as above; conditions: shRNA

Sequence | sensor-assay potency score (higher = more potent)
TTAACTTTGTTTGCAAACCTAC | 0.352
TTGCAGTCCGCACTGCTGCTAA | -0.698
TTTGTCTTCATGCCCTTCGTAT | -0.754
TTTCTCAACATATGCTTGCTTC | -0.629
TTGTGGGTCTTCTTGAGTGAGG | -0.72
TAATCATAGCATCTTTCTCTAT | -1
TTCTTGAGTGAGGTTTTCCGTG | -0.593
TAGACTTGACCAGACTTTCATA | -0.788
TTTTTCAAACTTGTGGAGCTTG | 0.0773
